Where “and” joins values, the source holds several entries; their conditions need not be identical. Equal values may be shown once. Records with an inconclusive call do not appear. Some compounds were tested as several samples or in several runs, with calls that do not always agree. Calls of active or inactive are those of the source. Unless noted, calls come from the whole dose curve; as a rule, active = well fitted curve in the direction sought with a large enough effect; inconclusive = small, poorly fitted or top-dose-only effect, or another doubt; inactive = no such curve, though single readings can be large; an effect the other way counts as inactive or inconclusive.
What was measured:
[1] = molecular target: Luciferin 4-monooxygenase (Photinus pyralis) (UniProt P08659); assay: Biochemical firefly luciferase enzyme assay for NPC (AID 624030); note: nearly all actives have a fitted effect of over 70% in size; note: potency is the fitted concentration of half-maximal effect
Sequence of Luciferin 4-monooxygenase (Photinus pyralis) (P08659 whole entry, looked up): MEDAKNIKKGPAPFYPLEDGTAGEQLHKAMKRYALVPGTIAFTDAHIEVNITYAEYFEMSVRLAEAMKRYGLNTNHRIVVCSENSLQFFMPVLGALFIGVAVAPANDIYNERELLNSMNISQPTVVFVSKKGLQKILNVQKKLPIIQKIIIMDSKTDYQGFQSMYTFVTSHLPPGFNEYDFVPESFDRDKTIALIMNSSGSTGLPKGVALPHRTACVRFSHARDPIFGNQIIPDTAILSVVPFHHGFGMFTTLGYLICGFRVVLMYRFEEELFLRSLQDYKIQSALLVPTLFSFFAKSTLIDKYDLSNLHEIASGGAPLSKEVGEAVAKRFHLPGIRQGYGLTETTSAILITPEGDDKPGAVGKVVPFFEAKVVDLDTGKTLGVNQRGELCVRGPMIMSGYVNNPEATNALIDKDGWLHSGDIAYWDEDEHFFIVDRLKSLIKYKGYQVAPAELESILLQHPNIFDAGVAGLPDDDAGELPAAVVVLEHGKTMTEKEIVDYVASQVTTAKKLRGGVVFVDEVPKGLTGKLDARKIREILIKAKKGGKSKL
How it was run: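 Direct inhibition of firefly luciferase enzyme (10 nM final, 50 mM Tris Acetate) assessed by luminescence within 5 minutes. Percent activity scaled between DMSO and PTC124 positive control, with concentration-effect curves classified by fit quality and response.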

[2] = S16 Schwann cell viability assay (CellTiter-Glo assay) (AID 624031); note: nearly all actives have a fitted effect of over 70% in size; note: potency is the fitted concentration of half-maximal effect
How it was run: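 Rat S16 Schwann cells without reporter constructs received compound or DMSO for 24 h at 37 °C under 5% CO2. Cellular ATP was then quantified by CellTiter-Glo luminescence, with vehicle wells defined as 0% activity and cell-free wells as reference.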

[3] = S16 Schwann cell PMP22 intronic element firefly luciferase assay (AID 624032); note: nearly all actives have a fitted effect of over 30% in size; note: potency is the fitted concentration of half-maximal effect
How it was run: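 Luciferase reporter of PMP22 intronic-element expression in stably transfected S16 rat Schwann cells, read by ONE-Glo luminescence after 24 h compound exposure at 37 C. Activity scaled between DMSO (0%) and positive-control PTC124; concentration-effect curves quality-classified.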

[4] = S16 Schwann cell PMP22 intronic element beta-lactamase assay (AID 624044; calls by dose curve;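 note: 0% = DMSO and -100% = potassium clavulanate positive control; nearly all actives have a fitted effect of over 15% in size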)
How it was run: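 Rat S16 Schwann cells with beta-Lac driven by a PMP22 intronic element, compound-treated 24 h at 37 °C. LiveBLAzer FRET B/G read: 460 nm normalized to potassium clavulanate vs DMSO; 535 nm FRET as viability; concentration-effect curves classified.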

[5] = qHTS assay for small molecule agonists of the antioxidant response element (ARE) signaling pathway (AID 651741; active = well fitted activation curve with a large enough effect in the signal ratio; the % refers to the signal ratio; note: potency is the fitted concentration of half-maximal effect; for activation: % of control where 0% means no effect)
How it was run: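 Seeding 2,000 ARE-bla HepG2 cells per well preceded a 5 h incubation at 37 C/5% CO2 and a 16 h compound exposure at 37 C. Beta-lactamase reporter activity was then quantified by fluorescence after 2 h with LiveBLAzer B/G FRET substrate.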

[6] = qHTS assay for small molecule activators of the p53 signaling pathway (AID 651743; active = well fitted activation curve with a large enough effect in the signal ratio, not every such curve was filed as active; the % refers to the signal ratio; note: potency is the fitted concentration of half-maximal effect; for activation: series mostly up to about 92 µM; % of control where 0% means no effect); details: HCT-116 p53RE-bla, beta-lactamase FRET ratio, 16 h; activation: stronger effect = higher value
How it was run: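 Screen for p53 pathway agonists uses stably transfected p53RE-bla HCT-116 cells, 4,000 per well, treated 16 h at 37 C with compounds in DMSO.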

[7] = qHTS assay for small molecule activators of the nuclear factor-kappa B (NF-kB) signaling pathway (AID 651749; active = well fitted activation curve with a large enough effect in the signal ratio; the % refers to the signal ratio; note: series mostly up to about 77 µM; % of control where 0% means no effect); details: NF-kB-bla ME-180 cells, beta-lactamase FRET ratio, 16 h; stronger effect = higher value
How it was run: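 Stably transfected ME-180 line; NF-kB response element upstream of beta-lactamase. Treatment: compound or DMSO, 16 hr. Detection: fluorescent FRET substrate.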

[8] = qHTS assay for small molecule disruptors of the mitochondrial membrane potential - 1 hr assay (AID 651754; calls by dose curve; note: % is set by controls: 0 for no effect and ±100 for the full control effect; nearly all actives have a fitted effect of over 35% in size)
How it was run: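 Steps: seed HepG2 cells and let attach overnight; pin-transfer compound or vehicle; incubate 1 hr at 37C; add Mito-MPS dye for 30 min; read two-channel fluorescence for monomer and aggregate forms.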

[9] = qHTS assay for small molecule disruptors of the mitochondrial membrane potential - 5 hr assay (AID 651755; calls by dose curve; note: % is set by controls: 0 for no effect and ±100 for the full control effect; nearly all actives have a fitted effect of over 40% in size)
How it was run: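 HepG2, 2,000 cells/well, overnight attach; cpd or DMSO 5 hr, 37C/5% CO2; Mito-MPS 30 min 37C; fluor 490/535 + 540/590 nm.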

[10] = molecular target: Tumor necrosis factor (Homo sapiens) (UniProt P01375); assay: qHTS assay to identify small molecules that stimulate Tumor Necrosis Factor-alpha (TNF-alpha) secretion (AID 651757; active = well fitted curve in the direction sought with a large enough effect in the signal ratio; the % refers to the signal ratio; note: 0% is about no effect)
Sequence of Tumor necrosis factor (Homo sapiens) (P01375 whole entry, looked up): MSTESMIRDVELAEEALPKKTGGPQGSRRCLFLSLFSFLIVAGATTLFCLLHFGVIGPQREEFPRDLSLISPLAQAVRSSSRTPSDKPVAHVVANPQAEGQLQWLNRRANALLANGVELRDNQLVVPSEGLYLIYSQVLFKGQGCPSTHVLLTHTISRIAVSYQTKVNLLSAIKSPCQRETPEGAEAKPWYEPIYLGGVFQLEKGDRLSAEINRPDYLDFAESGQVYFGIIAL
How it was run: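 Secreted TNF-alpha from compound-treated THP-1 cells (17 hrs, 37 C) was quantified with a homogeneous time-resolved fluorescence antibody assay.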

[11] = qHTS assay to identify small molecules that stimulate interleukin-8 (IL-8) secretion (AID 651758; active = well fitted activation curve with a large enough effect in the signal ratio; the % refers to the signal ratio; note: 0% is about no effect)
How it was run: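 Secreted IL-8 measured by TR-FRET sandwich (cryptate and XL665 antibodies) from THP-1 cells exposed to compound overnight (16 hrs, 37 C).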

[12] = qHTS assay for environmental chemicals that activate the Aryl hydrocarbon Receptor (AhR) signaling pathway (AID 651777); details: 1A2-DRE human hepatoma cells, luciferase, 24 h; activation: stronger effect = higher value; note: nearly all actives have a fitted effect of over 15% in size; note: potency is the fitted concentration of half-maximal effect; for activation: % of control where 0% means no effect
How it was run: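 Measured luciferase activity, read 30 min after One-Glo addition at room temperature, from human hepatoma cells bearing a dioxin response element–CYP1A2 promoter reporter and exposed to compound for 24 hr at 37 C.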

[13] = molecular target: Peroxisome proliferator-activated receptor alpha (Homo sapiens) (UniProt Q07869); assay: qHTS assay for small molecule agonists of the peroxisome proliferator-activated receptor alpha (PPARalpha) signaling pathway (AID 651778); details: PathHunter PPARalpha complementation, chemiluminescence, 6 h; stronger effect = higher value; note: % of control where 0% means no effect
Sequence of Peroxisome proliferator-activated receptor alpha (Homo sapiens) (Q07869 whole entry, looked up): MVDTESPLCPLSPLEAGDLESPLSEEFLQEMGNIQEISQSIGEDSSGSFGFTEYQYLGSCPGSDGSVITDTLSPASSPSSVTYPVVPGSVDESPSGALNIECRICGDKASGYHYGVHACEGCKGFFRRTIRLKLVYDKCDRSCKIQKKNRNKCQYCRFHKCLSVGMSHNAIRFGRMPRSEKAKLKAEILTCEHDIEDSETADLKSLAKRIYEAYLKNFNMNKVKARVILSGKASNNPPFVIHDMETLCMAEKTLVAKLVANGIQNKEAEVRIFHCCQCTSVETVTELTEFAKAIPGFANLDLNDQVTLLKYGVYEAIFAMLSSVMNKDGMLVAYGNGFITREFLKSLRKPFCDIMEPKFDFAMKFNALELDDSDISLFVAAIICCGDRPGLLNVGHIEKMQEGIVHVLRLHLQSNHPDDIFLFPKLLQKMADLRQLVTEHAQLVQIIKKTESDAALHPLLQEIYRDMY
How it was run: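 Chemiluminescence from complemented enzyme reported PPARalpha activation in cells after 6 hr of compound treatment at 37 C. The detection reagent was incubated for 60 min at room temperature, and compounds were scored as agonists.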

[14] = molecular target: Nuclear receptor ROR-gamma (Homo sapiens) (UniProt P51449); assay: qHTS assay for small molecule antagonists of the retinoid-related orphan receptor gamma (ROR-gamma) signaling pathway (AID 651802); note: nearly all actives have a fitted effect of over 60% in size; note: potency is the fitted concentration of half-maximal effect
Sequence of Nuclear receptor ROR-gamma (Homo sapiens) (P51449 whole entry, looked up): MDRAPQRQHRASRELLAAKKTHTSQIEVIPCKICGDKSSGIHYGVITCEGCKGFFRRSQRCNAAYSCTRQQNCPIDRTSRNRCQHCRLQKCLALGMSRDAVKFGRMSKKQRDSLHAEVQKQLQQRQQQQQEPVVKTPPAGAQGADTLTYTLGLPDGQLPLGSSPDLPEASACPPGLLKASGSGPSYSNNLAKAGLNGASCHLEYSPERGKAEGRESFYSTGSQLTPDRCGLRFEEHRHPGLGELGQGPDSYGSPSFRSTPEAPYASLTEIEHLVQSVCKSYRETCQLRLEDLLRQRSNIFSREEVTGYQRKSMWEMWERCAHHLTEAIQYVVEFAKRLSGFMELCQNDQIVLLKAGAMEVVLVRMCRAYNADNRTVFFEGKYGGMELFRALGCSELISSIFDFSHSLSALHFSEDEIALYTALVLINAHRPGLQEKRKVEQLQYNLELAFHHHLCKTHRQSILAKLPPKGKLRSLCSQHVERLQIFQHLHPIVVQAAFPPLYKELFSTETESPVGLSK
How it was run: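 Antagonism is scored as a fall in luminescence from a RORE-luciferase reporter in CHO cells expressing ROR under a TET-inducible promoter, measured 16hr after doxycycline induction in the presence of compound.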

[15] = molecular target: Glutaminase kidney isoform, mitochondrial (Homo sapiens) (UniProt O94925); assay: qHTS for Inhibitors of Glutaminase (GLS): LOPAC Validation (AID 624146); note: nearly all actives have a fitted effect of over 60% in size; note: potency is the fitted concentration of half-maximal effect
Sequence of Glutaminase kidney isoform, mitochondrial (Homo sapiens) (O94925 whole entry, looked up, canonical isoform): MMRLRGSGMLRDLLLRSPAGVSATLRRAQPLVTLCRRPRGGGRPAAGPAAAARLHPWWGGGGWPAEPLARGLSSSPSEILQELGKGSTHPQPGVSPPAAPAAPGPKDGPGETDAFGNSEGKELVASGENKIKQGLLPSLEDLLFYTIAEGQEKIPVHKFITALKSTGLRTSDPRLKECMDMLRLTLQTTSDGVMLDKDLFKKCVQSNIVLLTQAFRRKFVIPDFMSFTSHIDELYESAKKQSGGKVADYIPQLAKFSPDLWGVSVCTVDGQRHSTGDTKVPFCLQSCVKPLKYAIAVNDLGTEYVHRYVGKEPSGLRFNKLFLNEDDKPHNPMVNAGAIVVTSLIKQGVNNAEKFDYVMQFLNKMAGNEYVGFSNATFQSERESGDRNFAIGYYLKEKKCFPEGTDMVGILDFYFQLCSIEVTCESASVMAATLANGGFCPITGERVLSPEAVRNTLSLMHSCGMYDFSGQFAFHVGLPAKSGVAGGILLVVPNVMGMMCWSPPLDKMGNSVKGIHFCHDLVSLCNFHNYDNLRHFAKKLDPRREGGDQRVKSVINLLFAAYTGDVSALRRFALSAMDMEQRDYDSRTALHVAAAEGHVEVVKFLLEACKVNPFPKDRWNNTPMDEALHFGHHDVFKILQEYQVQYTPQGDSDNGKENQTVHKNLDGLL
How it was run: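 hKGA in 45 mM KH2PO4 (pH 8.2), 0.02% Tween-20 with compound, then 1mM L-Glutamine (stock as added) plus glutamate oxidase/HRP/Amplex red coupling mix. Fluorescence read initially and after 30 min at RT; signal change reflects glutamate formation.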

[16] = qHTS of Trypanosoma Brucei Inhibitors: LOPAC Validation (AID 624147); note: potency is the fitted concentration of half-maximal effect
How it was run: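 ADP (130 uM final) triggers the TbPYK reaction after compound addition; incubation is 45 min at room temperature. Kinase-Glo Plus is then added and luminescence imaged. Normalized data are fitted to concentration-effect curves.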

[17] = molecular target: Glucagon-like peptide 1 receptor (Homo sapiens) (UniProt P43220); assay: qHTS of GLP-1 Receptor Agonists: LOPAC Validation (AID 624148);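 note: luminescence from a luciferase reporter switched on by cAMP; 0% is about no effect; higher luminescence signal means agonism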
Sequence of Glucagon-like peptide 1 receptor (Homo sapiens) (P43220 whole entry, looked up): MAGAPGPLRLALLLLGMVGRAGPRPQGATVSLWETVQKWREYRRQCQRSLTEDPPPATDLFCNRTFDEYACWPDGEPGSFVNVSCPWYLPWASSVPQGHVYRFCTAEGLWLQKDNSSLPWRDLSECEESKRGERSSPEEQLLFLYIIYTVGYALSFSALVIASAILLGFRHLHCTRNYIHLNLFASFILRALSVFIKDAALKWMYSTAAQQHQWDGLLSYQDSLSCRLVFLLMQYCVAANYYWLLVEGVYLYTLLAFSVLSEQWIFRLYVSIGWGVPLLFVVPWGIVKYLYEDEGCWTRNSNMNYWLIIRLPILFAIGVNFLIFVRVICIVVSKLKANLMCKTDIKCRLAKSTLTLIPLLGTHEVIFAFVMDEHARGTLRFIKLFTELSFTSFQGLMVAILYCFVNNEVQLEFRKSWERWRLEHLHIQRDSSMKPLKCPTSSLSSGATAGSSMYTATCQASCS
How it was run: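 Agonism scored as increased luciferase luminescence driven by cAMP in HEK293 clones carrying GLP-1R. Cells settled 12 hours, received compound for 4-6 hr at 37 deg C, 5% CO2, and were read after 12 min detection reagent at RT.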

[18] = HTS Assay for Allosteric Antagonists of the Human D2 Dopamine Receptor: Hit Validation in HTRF (AID 624455);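 note: stable D1 dopamine receptor cell line scored for blocking the D1 response; % is set by controls: 0 for no effect and ±100 for the full control effect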
How it was run: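 Signal from an HTRF read-out in D1-expressing stable cells gave hit activity as inhibition of the D1 response.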

[19] = molecular target: Arylsulfatase A (Homo sapiens) (UniProt P15289); assay: qHTS screen for enhancers of Arylsulfatase A (ASA1): LOPAC Validation Assay (AID 720538); note: potency is the fitted concentration of half-maximal effect
Sequence of Arylsulfatase A (Homo sapiens) (P15289 whole entry, looked up): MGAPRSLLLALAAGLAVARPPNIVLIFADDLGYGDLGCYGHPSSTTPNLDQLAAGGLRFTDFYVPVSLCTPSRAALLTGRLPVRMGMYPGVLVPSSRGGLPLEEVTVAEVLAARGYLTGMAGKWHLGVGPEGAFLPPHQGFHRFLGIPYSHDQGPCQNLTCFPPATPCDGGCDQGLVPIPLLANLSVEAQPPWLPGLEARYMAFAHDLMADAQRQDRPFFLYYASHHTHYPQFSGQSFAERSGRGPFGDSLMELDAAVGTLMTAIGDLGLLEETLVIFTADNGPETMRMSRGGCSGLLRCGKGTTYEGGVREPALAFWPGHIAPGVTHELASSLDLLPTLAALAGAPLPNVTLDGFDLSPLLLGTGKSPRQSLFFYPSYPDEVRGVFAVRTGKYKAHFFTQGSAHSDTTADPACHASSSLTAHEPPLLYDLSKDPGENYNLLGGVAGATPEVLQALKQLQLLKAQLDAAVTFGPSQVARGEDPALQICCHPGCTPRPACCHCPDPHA
How it was run: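 Enhancer assay in patient-derived MLD fibroblasts carrying ASA-I179S: 48 h compound exposure at 37 C, then 14 h room-temperature pNCS turnover (0.5 mM final) in lysis buffer. Read by fluorescence at 525/598 nm after NaOH stop.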

[20] = qHTS of Nrf2 Activators: LOPAC Validation (AID 624149); note: 0% is about no effect
How it was run: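 ARE reporter activation measured in AREc32 firefly luciferase cells after 24 hr compound exposure; Steady-Glo luminescence.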

Clc1ccc(Cl)cc1
inactive: Potency [1] | Potency [2] | Potency [3] | Potency [4]

C=CCN=C=S
inactive: Potency [1] | Potency [2] | Potency [3] | Potency [4] | Potency [5] | activation [6] -0.403% | activation [7] -1.41% | Potency [8] | Potency [9] | outcome [10] | Potency [11] | activation [12] 0.264% | max response [13] -1.57% | Potency [14]

S=C=S
inactive: Potency [1] | Potency [2] | Potency [3] | Potency [4] | Potency [5] | activation [6] -0.789% | activation [7] -0.146% | Potency [8] | Potency [9] | outcome [10] | Potency [11] | activation [12] 0.646% | max response [13] -4.15% | Potency [14]

CCCC(=O)OC(C(Cl)(Cl)Cl)P(=O)(OC)OC (stereo not drawn)
inactive: Potency [1] | Potency [2] | Potency [3] | Potency [4]

CCC1C(C)=NN=C(c2ccc(OC)c(OC)c2)c2cc(OC)c(OC)cc21 (stereo not drawn)
active: Potency [3] 7.21 µM
inactive: Potency [1] | Potency [2] | Potency [4]

O=c1c2ccccc2[se]n1-c1ccccc1
inactive: Potency [4] | outcome [17] | Potency [18] | Potency [19]
active: Potency [1] 8.09 µM | Potency [2] 12.8 µM | Potency [3] 28.7 µM | Potency [15] 2.82 µM | Potency [16] 19 µM

O=C1CC[C@@]2(O)C3Cc4ccc(O)c5c4C2(CCN3CC2CC2)[C@H]1O5 (stereo partly drawn)
inactive: Potency [1] | Potency [2] | Potency [3] | Potency [4] | Potency [16] | outcome [17] | Potency [20] | Potency [18]
active: Potency [19] 0.426 µM

Cn1sc(Cl)cc1=O
inactive: Potency [1] | Potency [2] | Potency [3] | Potency [4]

CCOP(=O)(OCC)O/C(=C/Cl)c1ccc(Cl)cc1Cl
active: Potency [5] 30.6 µM | Potency [12] 50.1 µM
inactive: Potency [1] | Potency [2] | Potency [3] | activation [6] -2.13% and -0.49% | activation [7] -2.44% and -1.58% | activation [12] 3.76% | max response [13] -3.2% and -2.2%

O=C1CCCCC1CN1CCCCC1 (stereo not drawn)
inactive: Potency [1] | Potency [2] | Potency [4]

[O]=[Cr](=[O])([OH])[O][Cr](=[O])(=[O])[OH]
active: Potency [2] 4.05 µM and 2.87 µM | Potency [5] 7.5 µM | Potency [6] 22.4 µM and 15.8 µM and 7.94 µM | Potency [14] 33.5 µM and 16.8 µM
inactive: Potency [1] | Potency [4] | activation [7] 1.49% and -0.838% and 3.86% | Potency [8] | Potency [9] | outcome [10] | Potency [11] | activation [12] 0.789% and 0.878% and -0.644% | max response [13] -2.4% and -2.51% and -6.59%

CC[N+](C)(CC)CCOC(=O)C(O)(c1ccccc1)c1ccccc1
inactive: Potency [1] | Potency [2] | Potency [4]

CCCCCCCCCC(=O)O[C@H]1CC[C@H]2[C@@H]3CCC4=CC(=O)CC[C@]4(C)[C@H]3CC[C@]12C
inactive: Potency [1] | Potency [2] | Potency [4]

O=C1CCO1
inactive: Potency [1] | Potency [2] | Potency [3] | Potency [4] | activation [7] -0.561% | Potency [8] | Potency [9] | outcome [10] | activation [12] 1.44% | max response [13] -1.17% | Potency [14]

C=CCN1CCC23c4c5ccc(O)c4O[C@H]2C(=O)CC[C@@]3(O)C1C5 (stereo partly drawn)
inactive: Potency [1] | Potency [2] | Potency [16] | outcome [17] | Potency [20] | Potency [18] | Potency [19]

Clc1ccc(C2(Cn3cncn3)OCCO2)c(Cl)c1
inactive: Potency [1] | Potency [2] | Potency [4]

C[C@]12CCC(=O)C[C@@H]1CC[C@@H]1[C@@H]2CC[C@]2(C)[C@@H](O)CC[C@@H]12
inactive: Potency [1] | Potency [2] | Potency [4] | activation [6] -3.4% and -1.57% | activation [7] 1.2% and 0.597% | outcome [10] | activation [12] -0.925% and -0.613% | max response [13] -1.24% and 0.0043%
active: Potency [5] 24.3 µM | Potency [14] 26.6 µM

O=c1[nH]cc(N(CCCl)CCCl)c(=O)[nH]1
inactive: Potency [1] | Potency [2] | Potency [4]

O=C1CN=C(c2ccccc2)c2cc(Cl)ccc2N1CC1CC1
inactive: Potency [1] | Potency [2] | Potency [4]

O=c1[nH]c(=O)n(Cl)c(=O)n1Cl
inactive: Potency [1] | Potency [2] | Potency [3] | Potency [4] | Potency [5] | activation [12] -2.06% | max response [13] 3.21%

CN1[C@@H]2CC[C@H]1CC(OC1c3ccccc3CCc3ccccc31)C2 (stereo partly drawn)
inactive: Potency [1] | Potency [3] | Potency [4]

c1ccc(C2(N3CCCC3)CCCCC2)cc1
inactive: Potency [1] | Potency [2] | Potency [4]

CC(=O)OC1CN2CCC1CC2 (stereo not drawn)
inactive: Potency [1] | Potency [2] | Potency [4]

ClCC1CO1 (stereo not drawn)
inactive: Potency [1] | Potency [2] | Potency [3] | Potency [4] | activation [6] -3.68% | activation [7] 0.581% | Potency [8] | Potency [9] | outcome [10] | Potency [11] | activation [12] -0.99% | max response [13] -4.69% | Potency [14]

CC12NC(Cc3ccccc31)c1ccccc12 (stereo not drawn)
inactive: Potency [1] | Potency [3] | Potency [4] | Potency [15] | Potency [16] | outcome [17] | Potency [20] | Potency [18] | Potency [19]
